Some test systems named below: SK-MEL-2 melanoma; EKVX NSCLC; SN12C renal; UO-31 renal; TK-10 renal; ACHN renal; CAKI-1 renal; CCRF-CEM leukemia; MOLT-4 leukemia; SR leukemia; RPMI-8226 leukemia; OVCAR-8 ovarian; OVCAR-5 ovarian; OVCAR-4 ovarian; SK-OV-3 ovarian; IGROV1 ovarian; OVCAR-3 ovarian; HS 578T breast; NCI/ADR-RES ovarian; A498 renal.
Common to all, as to assay: NCI-60 one-dose screen, 48 h (100 = growth as untreated, 0 = no growth, -100 = all killed)
What all share (settings): 10 µM unless noted

The text below walks through data of PubChem BioAssay (NCI).

The panel holds about 83,000 compounds, 20% with a hit somewhere; the sample as a whole holds those more often.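 48-hour exposure, single concentration, 96-well plates; percent growth endpoint where 0 means no net growth. Active: below 10.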 Unmarked numbers belong to inactive results. Active and inactive are the calls of the source.

On to `CC/C(=C(/c1ccc(Cl)cc1)c1ccc(OCCCN(C)C)cc1)c1ccc(OC)cc1`, for which the growth was 105% with SK-MEL-2 melanoma; 91% with EKVX NSCLC; 83.3% with SN12C renal; 62.5% with UO-31 renal; 66.7% in the test on TK-10 renal; 83.6% in the test with ACHN renal. The growth with CAKI-1 renal is 82.3%; in the test on CCRF-CEM leukemia it was 37%; in the test with MOLT-4 leukemia it was 28.1%; in the test with SR leukemia it was -40.6% (active); with RPMI-8226 leukemia, -41.3% (active); in the test on OVCAR-8 ovarian, 74.3%. Also, the growth was 73.5% with OVCAR-5 ovarian; 86.6% with OVCAR-4 ovarian; 102% in the test with SK-OV-3 ovarian; 63.4% in the test on IGROV1 ovarian; 68.8% in the test with OVCAR-3 ovarian; 84.8% in the test with HS 578T breast. For the same molecule, the growth in the test on NCI/ADR-RES ovarian is 82.9%.
As to `O=C1Nc2ccccc2/C1=C/c1cccn1CCCCCCn1c2ccccc2c(=O)c2ccccc21`, the growth with SK-MEL-2 melanoma is 86.3%; in the test on EKVX NSCLC, 65.3%; with SN12C renal, 93.6%; in the test with UO-31 renal it was 56.2%; in the test with TK-10 renal it was 78.7%; with ACHN renal, 89.7%. The growth in the test on CAKI-1 renal was 72.6%; in the test with CCRF-CEM leukemia, 49.8%; with MOLT-4 leukemia, 50.9%; with SR leukemia, 80.8%; with RPMI-8226 leukemia, 25.3%; in the test with OVCAR-8 ovarian, 47.5%. The growth in the test with OVCAR-5 ovarian was 82.2%; in the test on OVCAR-4 ovarian, 53.8%; in the test on SK-OV-3 ovarian, 87.2%; with IGROV1 ovarian, 88%; in the test with OVCAR-3 ovarian it was 64.9%; in the test with HS 578T breast, 96.3%. Moreover, the growth in the test with NCI/ADR-RES ovarian is 71.8%.
Take `O=C(CSc1nnc(-c2cc(-c3ccc(Cl)cc3)nc3ccccc23)n1-c1ccccc1)Nc1ccc(Cl)cc1`: the growth was 105% in the test with SK-MEL-2 melanoma; 94.8% with EKVX NSCLC; 90.5% in the test with SN12C renal; 77.6% in the test on UO-31 renal; 132% in the test on TK-10 renal; 106% with ACHN renal. Moreover, the growth in the test with CAKI-1 renal is 89.5%; in the test with CCRF-CEM leukemia, 98.5%; in the test on MOLT-4 leukemia, 84.1%; in the test on SR leukemia it was 78.6%; in the test on RPMI-8226 leukemia, 102%; in the test with OVCAR-8 ovarian, 98.3%. Further, the growth in the test with OVCAR-5 ovarian is 102%; in the test with OVCAR-4 ovarian, 108%; in the test on SK-OV-3 ovarian it was 94.6%; with IGROV1 ovarian, 97.8%; with OVCAR-3 ovarian, 106%; with HS 578T breast it was 109%. For the same molecule, the growth in the test on NCI/ADR-RES ovarian was 99.4%.
`CC(=O)Oc1ccccc1C(=O)N(Cc1ccc2c(Cl)cc(Cl)c(O)c2n1)c1ccccc1`: the growth is 66.7% in the test on SK-MEL-2 melanoma; 37.4% in the test on EKVX NSCLC; 46.8% in the test with SN12C renal; 29.9% in the test with UO-31 renal; 81.3% in the test on TK-10 renal; 33.8% in the test on ACHN renal. The growth with CAKI-1 renal is 38.9%; in the test on CCRF-CEM leukemia it was 31.3%; in the test with MOLT-4 leukemia, 38.7%; with SR leukemia it was 39.7%; with RPMI-8226 leukemia it was 36.1%; in the test with OVCAR-8 ovarian, 34.9%. In addition, the growth was 77.2% in the test with OVCAR-5 ovarian; 36.2% in the test on OVCAR-4 ovarian; 64.5% in the test with SK-OV-3 ovarian; 42.8% with IGROV1 ovarian; 40.9% with OVCAR-3 ovarian; 76.5% with HS 578T breast. Moreover, in the test on NCI/ADR-RES ovarian, the growth was 8.97% (active).
As for `CCCCCC(C)(O)C(C(=O)O)c1ccccc1` (stereo unspecified), the growth with SK-MEL-2 melanoma was 108%; in the test on EKVX NSCLC it was 104%; with SN12C renal it was 97.8%; in the test with UO-31 renal, 94.5%; in the test on TK-10 renal, 104%; with ACHN renal, 96.1%. In addition, the growth was 100% in the test on CAKI-1 renal; 105% in the test on CCRF-CEM leukemia; 112% with MOLT-4 leukemia; 102% with SR leukemia; 101% in the test on RPMI-8226 leukemia; 101% in the test on OVCAR-8 ovarian. The growth with OVCAR-5 ovarian was 96.1%; in the test on OVCAR-4 ovarian, 102%; in the test on SK-OV-3 ovarian it was 101%; with IGROV1 ovarian, 102%; in the test on OVCAR-3 ovarian it was 119%; with HS 578T breast, 107%. Also, the growth with NCI/ADR-RES ovarian was 112%.
Take `Cc1ccccc1NC(=O)c1sc2nc3c(cc2c1N)CCCC3`: the growth in the test on SK-MEL-2 melanoma was 26.4%; in the test on EKVX NSCLC, 45.8%; in the test with SN12C renal, 37.3%; with UO-31 renal, 45.2%; with TK-10 renal, 57.5%; in the test with ACHN renal it was 51.2%. Moreover, the growth in the test with CAKI-1 renal was 51%; with CCRF-CEM leukemia, 20.9%; in the test with MOLT-4 leukemia, 27.4%; with SR leukemia, 14.3%; with RPMI-8226 leukemia it was 21.3%; in the test with OVCAR-8 ovarian, 29.7%. For the same molecule, the growth is 81.6% with OVCAR-5 ovarian; 61.8% with OVCAR-4 ovarian; 25.1% with SK-OV-3 ovarian; 57% in the test with IGROV1 ovarian; 11.3% in the test with OVCAR-3 ovarian; 55.8% in the test with HS 578T breast. Besides, the growth in the test with NCI/ADR-RES ovarian was 26.5%.
Turning to `COc1ccc(N/N=C/c2ccc3c(c2)Sc2ccccc2N3C)cc1`, the growth is 98% in the test on SK-MEL-2 melanoma; 65.9% in the test on EKVX NSCLC; 79.3% with SN12C renal; 42.1% in the test with UO-31 renal; 114% in the test on TK-10 renal; 51.6% with ACHN renal. Also, the growth in the test with CAKI-1 renal is 26.2%; in the test on A498 renal it was 17.5%; in the test with CCRF-CEM leukemia, 73.6%; in the test on MOLT-4 leukemia, 38.8%; in the test on SR leukemia, 42.2%; in the test on OVCAR-8 ovarian it was 65.9%. Moreover, the growth in the test on OVCAR-5 ovarian was 53.3%; in the test with OVCAR-4 ovarian, 60.7%; in the test with SK-OV-3 ovarian it was 87.4%; in the test with OVCAR-3 ovarian, 77.7%; in the test on HS 578T breast it was 95.1%; with NCI/ADR-RES ovarian, 79.6%.
Regarding `COc1cc(-c2c(-c3ccccc3)c[nH]c2C(=O)NCCCO)c(OC)c2c1OCO2`, the growth in the test with SK-MEL-2 melanoma is 109%; in the test on EKVX NSCLC it was 99.2%; in the test with SN12C renal it was 97.1%; with UO-31 renal, 85.7%; in the test with TK-10 renal, 99%; with ACHN renal it was 98.9%. Also, the growth in the test on CAKI-1 renal was 91.1%; in the test on CCRF-CEM leukemia, 88.8%; with MOLT-4 leukemia it was 92.5%; in the test with SR leukemia it was 93.9%; in the test with RPMI-8226 leukemia, 99.7%; with OVCAR-8 ovarian, 100%. Besides, the growth with OVCAR-5 ovarian was 99.5%; with OVCAR-4 ovarian, 107%; with SK-OV-3 ovarian, 96.4%; in the test on IGROV1 ovarian, 107%; in the test on OVCAR-3 ovarian it was 111%; with HS 578T breast it was 92.9%. Also, the growth in the test on NCI/ADR-RES ovarian was 106%.
